Assay results: PubChem BioAssay AID1159580 (chemical genetic matrix, 2015)
Among all 5,500 compounds or so, about 2,000 (36%) were called active. Inconclusive results (about 18%) are left out. No stated cut-off is given here; in the data, active means normalized growth mostly below about 0.91 (no sharp cut-off); inconclusive means no clear call, values can overlap the other calls; inactive means mostly above about 0.92. The list shows a part of the results.

Test: chemical genetic growth profiling, strain panel (AID 1159580);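 further: tested at 20 µM; growth read once vehicle control cultures reached saturation at 30 °C; 1 = growth at the plate median or of vehicle wells; lower values mean less growth of the strain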
Settings: S. cerevisiae deletion strains, growth OD
[1] = locus YHR030C, strain SLT2, active compounds read low
[2] = locus YJL095W, strain BCK1, active compounds read low

Measured: normalized growth

C[C@]12C=CC(=O)C=C1CCC1C2[C@@H](O)C[C@@]2(C)C1CC[C@]2(O)C(=O)COC(=O)CCC(=O)O (stereo not given in full)
inactive: [1] 0.969 | locus YHR079C, strain IRE1, active compounds read low 0.968 | [2] 1 | locus YJR066W, strain TOR1, active compounds read low 0.931 | locus YLR113W, strain HOG1, active compounds read low 1 | locus YNL183C, strain NPR1, active compounds read low 0.931 | locus YOR231W, strain MKK1, active compounds read low 0.979 | locus YPL256C, strain CLN2, active compounds read low 0.963

CC(CC(O)C1OC1(C)C)[C@@H]1CCC2(C)C3=CCC4C(C)(C)C(=O)CCC4(C)C3CC[C@@]12C (stereo not given in full)
inactive: locus YAL021C, strain ccr4, active compounds read low 0.986 | locus YAL026C, strain drs2, active compounds read low 0.997 | locus YAL030W, strain snc1, active compounds read low 1 | locus YBL061C, strain skt5, active compounds read low 1.02 | locus YBR009C, strain hhf1, active compounds read low 0.979 | locus YBR021W, strain FUR4, active compounds read low 0.993 | locus YBR023C, strain chs3, active compounds read low 1.01 | locus YBR171W, strain sec66, active compounds read low 0.999 | locus YBR229C, strain ROT2, active compounds read low 1.03 | locus YBR231C, strain swc5, active compounds read low 1.04 | locus YBR279W, strain paf1, active compounds read low 0.999 | locus YCL011C, strain gbp2, active compounds read low 1.01 | locus YCL016C, strain dcc1, active compounds read low 0.994 | locus YCL029C, strain bik1, active compounds read low 1.03 | locus YCL061C, strain MRC1, active compounds read low 0.994 | locus YCL069W, strain vba3, active compounds read low 0.995 | locus YCR088W, strain abp1, active compounds read low 1.01 | locus YDL005C, strain med2, active compounds read low 1.01 | locus YDL035C, strain GPR1, active compounds read low 0.952 | locus YDL040C, strain nat1, active compounds read low 1 | locus YDL074C, strain BRE1, active compounds read low 1.02 | locus YDL101C, strain DUN1, active compounds read low 1.04 | locus YDL134C, strain PPH21, active compounds read low 1.03 | locus YDL185W, strain tfp1, active compounds read low 1.03 | locus YDL192W, strain arf1, active compounds read low 1.03 | locus YDR001C, strain nth1, active compounds read low 0.984 | locus YDR069C, strain doa4, active compounds read low 1 | locus YDR101C, strain arx1, active compounds read low 1.02 | locus YDR159W, strain sac3, active compounds read low 1.01 | locus YDR162C, strain NBP2, active compounds read low 1.04 | locus YDR195W, strain ref2 0.971 | locus YDR297W, strain sur2, active compounds read low 1 | locus YDR318W, strain mcm21, active compounds read low 1.04 | locus YDR334W, strain swr1, active compounds read low 0.997 | locus YDR335W, strain msn5, active compounds read low 0.993 | locus YDR388W, active compounds read low 1.03 | locus YDR392W, strain spt3, active compounds read low 1.02 | locus YDR502C, strain sam2, active compounds read low 1.03 | locus YEL003W, strain gim4, active compounds read low 1.01 | locus YEL037C, strain rad23, active compounds read low 1 | locus YEL061C, strain CIN8 (second series), active compounds read low 1 | locus YER015W, strain faa2, active compounds read low 1 | locus YER016W, strain bim1, active compounds read low 1 | locus YER110C, active compounds read low 1.03 | locus YER111C, strain swi4, active compounds read low 1.02 | locus YER155C, strain BEM2 (second series), active compounds read low 1.04 | locus YER155C, strain BEM2, active compounds read low 1.04 | locus YER167W, strain BCK2, active compounds read low 1.05 | locus YFR010W, strain ubp6, active compounds read low 0.997 | locus YGL078C, strain dbp3, active compounds read low 1.01 | locus YGL086W, strain mad1, active compounds read low 1.05 | locus YGL167C, strain pmr1, active compounds read low 0.999 | locus YGL173C, strain kem1, active compounds read low 1 | locus YGL227W, strain vid30, active compounds read low 0.998 | locus YGL240W, strain doc1, active compounds read low 1.02 | locus YGL248W, strain PDE1, active compounds read low 1.03 | locus YGL253W, strain hxk2, active compounds read low 0.994 | locus YGR135W, strain pre9, active compounds read low 1.04 | locus YGR229C, strain SMI1, active compounds read low 1.08 | locus YGR252W, strain gcn5, active compounds read low 1.17 | locus YHR013C, strain ard1, active compounds read low 1.03 | locus YHR027C, strain rpn1, active compounds read low 1 | [1] 1.03 | locus YHR079C, strain IRE1 (second series), active compounds read low 1.03 | locus YHR094C, strain hxt1, active compounds read low 1.04 | locus YHR129C, strain ARP1, active compounds read low 1.04 | locus YHR142W, strain chs7, active compounds read low 1 | locus YHR200W, strain rpn10, active compounds read low 1.03 | locus YIL066C, strain RNR3, active compounds read low 1.01 | locus YIL073C, strain SPO22, active compounds read low 1.1 | locus YIL125W, strain kgd1, active compounds read low 1.03 | locus YIR030C, strain dcg1, active compounds read low 1.03 | locus YJL092W, strain hpr5, active compounds read low 1 | locus YJL095W, strain BCK1 (second series), active compounds read low 1 | [2] 1.05 | locus YJL115W, strain asf1, active compounds read low 0.992 | locus YJL129C, strain trk1, active compounds read low 0.993 | locus YJL134W, strain LCB3, active compounds read low 1.04 | locus YJL154C, strain vps35, active compounds read low 1 | locus YJL164C, strain tpk1, active compounds read low 0.966 | locus YJL166W, strain qcr8, active compounds read low 0.988 | locus YJL168C, strain set2, active compounds read low 1.04 | locus YJL187C, strain SWE1 (second series), active compounds read low 1.03 | locus YJL187C, strain SWE1, active compounds read low 0.995 | locus YKL068W, active compounds read low 1.01 | locus YKL160W, strain elf1, active compounds read low 0.993 | locus YKR001C, strain vps1, active compounds read low 1.07 | locus YKR026C, strain gcn3, active compounds read low 1.01 | locus YKR091W, strain srl3, active compounds read low 0.996 | locus YLL001W, strain dnm1, active compounds read low 0.949 | locus YLL026W, active compounds read low 0.998 | locus YLL041C, strain sdh2, active compounds read low 0.998 | locus YLR027C, strain aat2, active compounds read low 0.993 | locus YLR039C, strain RIC1, active compounds read low 1.09 | locus YLR058C, strain SHM2, active compounds read low 1.04 | locus YLR102C, strain apc9, active compounds read low 1.04 | locus YLR221C, strain rsa3, active compounds read low 1.03 | locus YLR258W, strain gsy2, active compounds read low 1.01 | locus YLR262C, strain YPT6, active compounds read low 1.02 | locus YLR268W, strain sec22, active compounds read low 1.04 | locus YLR320W, strain mms22, active compounds read low 1.03 | locus YLR330W, strain CHS5, active compounds read low 1.04 | locus YLR342W, strain FKS1, active compounds read low 1.02 | locus YLR357W, strain rsc2, active compounds read low 1.02 | locus YLR370C, strain arc18, active compounds read low 1.01 | locus YLR371W, strain rom2, active compounds read low 1.04 | locus YLR384C, strain iki3, active compounds read low 1 | locus YLR418C, strain cdc73, active compounds read low 1.09 | locus YML016C, strain PPZ1, active compounds read low 1.05 | locus YML032C, strain rad52, active compounds read low 1.04 | locus YML120C, strain ndi1, active compounds read low 0.995 | locus YML124C, strain tub3, active compounds read low 1.03 | locus YMR058W, strain fet3, active compounds read low 1.01 | locus YMR078C, strain ctf18, active compounds read low 1.05 | locus YMR125W, strain sto1, active compounds read low 1 | locus YMR129W, active compounds read low 1 | locus YMR205C, strain PFK2, active compounds read low 0.943 | locus YMR223W, strain ubp8, active compounds read low 1.03 | locus YMR231W, strain pep5, active compounds read low 0.98 | locus YMR307W, strain GAS1, active compounds read low 1.07 | locus YNL067W, strain RPL9B, active compounds read low 1.03 | locus YNL071W, strain lat1, active compounds read low 0.996 | locus YNL153C, strain GIM3, active compounds read low 1.01 | locus YNL209W, strain ssb2, active compounds read low 1 | locus YNL233W, strain BNI4, active compounds read low 1.03 | locus YNL248C, strain rpa49, active compounds read low 0.959 | locus YNL250W, strain rad50, active compounds read low 1.04 | locus YNL271C, strain bni1, active compounds read low 1.03 | locus YNL298W, strain CLA4, active compounds read low 1.02 | locus YNL307C, strain MCK1, active compounds read low 1.03 | locus YNL322C, strain KRE1 (second series), active compounds read low 0.989 | locus YNR049C, strain mso1, active compounds read low 0.995 | locus YNR052C, strain pop2, active compounds read low 1.04 | locus YOL006C, strain TOP1, active compounds read low 1.09 | locus YOL012C, strain htz1 1.47 | locus YOL147C, strain pex11, active compounds read low 1.05 | locus YOR001W, strain rrp6, active compounds read low 0.983 | locus YOR061W, strain CKA2, active compounds read low 1.03 | locus YOR069W, strain VPS5, active compounds read low 1.03 | locus YOR070C, strain gyp1, active compounds read low 1.02 | locus YOR080W, strain dia2, active compounds read low 1.01 | locus YOR083W, strain WHI5, active compounds read low 0.994 | locus YOR106W, strain vam3, active compounds read low 0.982 | locus YOR136W, strain idh2, active compounds read low 1.03 | locus YOR144C, strain elg1, active compounds read low 1.04 | locus YOR184W, strain ser1, active compounds read low 0.955 | locus YOR265W, strain rbl2, active compounds read low 0.999 | locus YOR270C, strain vph1, active compounds read low 0.877 | locus YOR290C, strain snf2, active compounds read low 0.946 | locus YOR316C, strain cot1, active compounds read low 1.02 | locus YPL051W, strain arl3, active compounds read low 1.03 | locus YPL078C, strain atp4, active compounds read low 0.966 | locus YPL106C, strain sse1, active compounds read low 1.1 | locus YPL240C, strain hsp82, active compounds read low 1.01 | locus YPL241C, strain CIN2, active compounds read low 1.05 | locus YPR119W, strain clb2, active compounds read low 1.04 | locus YPR141C, strain kar3, active compounds read low 1.05 | locus YPR163C, strain tif3, active compounds read low 1.04 | locus YPR167C, strain met16, active compounds read low 1.03 | strain wtn01, active compounds read low 1.02
active: locus YDR137W, strain rgp1, active compounds read low 0.831 | locus YLR262C, strain YPT6 (second series), active compounds read low 0.768
